Shown are actives, neighbours in structure and some others; about 4.9% of the full set was active somewhere.
HSF1 activator – increases HSF-1 driven luciferase reporter signal; NIH3T3-HGL HSF-1 luciferase reporter, MG132, 8 h; 100% = twice DMSO control signal; hit rate 1.7% among 300,000; activation, % at 9 µM;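 active means mean replicate activation of at least 50% with a set share of replicates each reaching 50%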
dFosB act-1 – mouse delta FosB homodimer activation. hit rate 0.99% among 340,000. P13346. AID 493131. purified delta FosB, TAMRA-CDK5 oligo fluorescence polarization; percent of positive-control signal above neutral wells. activation, % at 25 µM;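 active means mean activation above about 17%, with every replicate also reaching it, limit read from the data, passing the limit was not always enough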
Target sequence (P13346 whole entry, looked up): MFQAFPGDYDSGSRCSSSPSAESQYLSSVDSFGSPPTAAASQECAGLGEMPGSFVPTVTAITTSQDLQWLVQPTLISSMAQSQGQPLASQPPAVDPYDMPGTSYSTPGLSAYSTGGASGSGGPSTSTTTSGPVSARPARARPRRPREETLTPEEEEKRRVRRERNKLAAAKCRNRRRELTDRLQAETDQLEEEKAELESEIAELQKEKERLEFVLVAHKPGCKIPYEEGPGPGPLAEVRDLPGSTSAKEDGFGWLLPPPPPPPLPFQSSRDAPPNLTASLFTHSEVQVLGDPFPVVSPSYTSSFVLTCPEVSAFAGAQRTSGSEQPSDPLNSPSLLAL
Platelet DG rel – modulates dense granule release in human platelets. inhibition, %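 (compounds screened at 7.5 µM in platelet-rich plasma)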. AID 1663. hit rate 0.22% among 300,000. human platelet-rich plasma, SFLLRN dense granule ATP release, luminescence;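 active means mean replicate score, as percent of positive control, at or above 50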
HSF1 inhib – HSF1 inhibition. NIH3T3-HGL HSE-luciferase, MG132-induced, luminescence 8 h; stronger effect = lower value. activity change, negative = inhibition, % at 7.5 µM (by protocol). hit rate 0.77% among 300,000. AID 2098;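 active means more than half of replicate wells show activity change below -50%, luminescence cut by over half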;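 further: luciferase reports HSF-1 transcriptional activity via heat shock element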
HSP90 inh – blocks HSP90-mediated luciferase refolding in reticulocyte lysate | hit rate 0.91% among 290,000 | Rabbit reticulocyte lysate, luciferase refolding luminescence, 3 h | AID 1789 | inhibition, % at 5.6 µM;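 active means inhibition above the screen-wide mean plus 3 SD, computed separately per campaign, cut at about 16% in these data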;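 further: inhibitors lower the luminescence because luciferase stays unfolded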
MPTP block – inhibitors of mitochondrial permeability transition pore; isolated mouse mitochondria, Ca2+ swelling absorbance, 30 min; inhibition, % at 10 µM; hit rate 1.4% among 360,000;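 active means inhibition of 50% or more, scaled per plate between neutral and stimulator controls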
dFosB act-2 – enhances mouse delta FosB homodimer binding to DNA; shares compounds with dFosB act-1; activation, % at 24.9 µM; purified delta FosB, TAMRA-CDK5 oligo fluorescence polarization; normalised: neutral wells 0, positive control 100; 2,400 tested, under 10 active;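 active means highest replicate activation at or above 34% and every replicate reaching that threshold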;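 further: higher polarization means more probe DNA bound by delta FosB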
Numbers stand for hits; . = inactive; ? = inconclusive; / = no result shown.

SMILES	HSF1 activator	dFosB act-1	Platelet DG rel	HSF1 inhib	HSP90 inh	MPTP block	dFosB act-2
CC1CCCN(C(=O)N2c3ccccc3Sc3ccccc32)C1 (configuration not stated)	.	.	.	.	.	.	/
O=C(O)c1ccc(/C=N/NC(=O)c2ccc3c(c2)OCCO3)cc1	.	.	.	.	.	.	/
CN(Cc1ccccc1)C(=O)c1[nH]cnc1C(=O)Nc1ccccc1F	/	/	/	/	/	.	/
COc1ccc(S(=O)(=O)Nc2cccc(-c3ccc4nncn4n3)c2)cc1	.	21	.	.	/	.	.
O=C(NNC1=C(C(=O)C(F)(F)F)CCC1)c1cccc(O)c1	.	.	.	.	.	.	/
CC(C)(C)NC(=O)CN(C(=O)CNS(=O)(=O)c1ccc(Cl)cc1)c1ccc2c(c1)OCCO2	.	.	.	.	.	.	/
Cc1nc(SCC(=O)NC(C)c2ccccc2)c2oc3ccccc3c2n1 (configuration not stated)	.	35	.	.	.	.	.
COc1ccc(CC(=O)Nc2ccccc2C(F)(F)F)cc1S(=O)(=O)N1CCOCC1	/	/	/	/	/	.	/
COc1cc2[nH]c(=O)c(C(=O)NCCCN3CCCCC3)c(O)c2cc1OC	.	26	.	.	.	.	?
Cc1ccc(NC(=O)CS(=O)CC(=O)NC23CC4CC(CC(C4)C2)C3)cc1 (configuration not stated)	.	.	.	.	.	.	/
OCCNc1nc(Nc2ccc(O)cc2)nc2ccccc12	.	19	.	.	.	.	.
CCN1Cc2c(/C=C/c3ccccc3)nc3ccc(OC)cc3c2N(c2cccc(Cl)c2)C1	.	21	.	.	.	.	.
Cc1ccc(NC(=O)c2ccc3nc(N4CCOCC4)sc3c2)c(Cl)c1	.	141	.	.	.	.	.
Cc1noc(C)c1NC(=O)Nc1cccc2c1O[C@H](CN(C)C(=O)Nc1ccc3c(c1)OCO3)[C@@H](C)CN([C@H](C)CO)C2=O	/	.	/	/	/	.	/
COc1ccc(N(CC(=O)N2CCc3ccccc32)S(=O)(=O)c2c(C)n[nH]c2C)cc1	.	36	.	.	.	.	.
Cc1c(C(=O)Nc2ccncc2)sc2nc(-c3ccc(F)cc3)cn12	.	.	.	.	.	.	/
CC(=O)Nc1ccc(/C=C2\Sc3ccccc3C2=O)cc1	.	.	.	.	.	.	/
Cc1ccc(CCNC(=O)C2CCN(S(=O)(=O)c3cccc4nsnc34)CC2)cc1	.	33	.	.	.	.	.
CCOc1cc(/C=C2/NC(=O)N(CC(=O)Nc3cccc(C)c3)C2=O)ccc1O	.	19	.	.	.	.	.
COc1ccccc1NC(=O)c1sc2ncn(CC(=O)Nc3ccccc3)c(=O)c2c1C	.	49	.	.	.	.	.
O=C(CN1C(=O)S/C(=C\C=C\c2ccccc2)C1=O)Nc1ccc(O)cc1	59	61	.	.	.	.	.
Cc1ccccc1S(=O)(=O)Nc1cccnc1	.	.	.	.	.	.	/
Cc1ccc(OCC(=O)Nc2ccc(-c3nc4ncccc4o3)cc2)c(C)c1	.	73	.	.	.	.	.
NC1=NC2(CCC(c3ccccc3)CC2)n2c(nc3ccccc32)N1 (configuration not stated)	.	34	.	.	.	.	.
COCC(Cc1ccccc1)NC(=O)Cn1cc(C)c(=O)[nH]c1=O (configuration not stated)	/	.	/	/	/	.	/
SMILES	HSF1 activator	dFosB act-1	Platelet DG rel	HSF1 inhib	HSP90 inh	MPTP block	dFosB act-2
COc1ccc(NS(=O)(=O)c2ccc3oc(=O)c4[nH]c(=O)c(=O)n(C)c4c3c2)cc1	.	.	.	.	.	.	/
COc1ccc(/C=N\NC(=O)c2cc(OCC(F)(F)F)ccc2OCC(F)(F)F)cc1	.	18	.	.	.	.	.
COc1ccc(NC(=O)CCSCCc2ccccn2)cc1OC	.	.	.	.	.	.	/
CN(CC(=O)Nc1ccc(Cl)c(C(F)(F)F)c1)C(=O)CCc1nc2ccccc2c(=O)[nH]1	/	52.1	/	/	/	.	.
CCc1cccc(OCCOC(=O)CNS(=O)(=O)c2ccc(NC(C)=O)cc2)c1	/	56	/	/	/	.	.
COc1ccc(-c2ccc(CO)o2)cc1N	.	.	.	.	.	.	/
COc1cccc(C(=O)Nc2cc(C(=O)NCc3ccc(C)cc3)ccc2N2CCC3(CC2)CC(c2cccc(Br)c2)=NO3)c1	/	.	/	/	/	.	/
COc1cccc(Nc2nc(N)c([N+](=O)[O-])c(NCc3ccccc3)n2)c1	70.4	50.6	.	.	.	.	.
Cc1onc(-c2ccccc2)c1C(=O)Nc1ccc(Br)cc1Cl	.	.	.	.	.	.	/

High-throughput results as filed in PubChem BioAssay.
